# RORgamma inh = qHTS for inhibitors of ROR gamma transcriptional activity; Nuclear receptor ROR-gamma (Mus musculus), P51450; Drosophila S2 Gal4-RORgamma UAS-luciferase reporter, 20 h; Potency, µM (series often up to 53.6 µM), for inactives: top-dose activity change, negative = inhibition, most hits filed as inhibitors; hit rate 5.4% among 310,000; AID 2551, 2010; also: potency is read from the fitted curve at half-maximal effect; nearly all actives have a fitted effect of over 60% in size
# Target sequence (P51450 whole entry, looked up, the tested form may be a part): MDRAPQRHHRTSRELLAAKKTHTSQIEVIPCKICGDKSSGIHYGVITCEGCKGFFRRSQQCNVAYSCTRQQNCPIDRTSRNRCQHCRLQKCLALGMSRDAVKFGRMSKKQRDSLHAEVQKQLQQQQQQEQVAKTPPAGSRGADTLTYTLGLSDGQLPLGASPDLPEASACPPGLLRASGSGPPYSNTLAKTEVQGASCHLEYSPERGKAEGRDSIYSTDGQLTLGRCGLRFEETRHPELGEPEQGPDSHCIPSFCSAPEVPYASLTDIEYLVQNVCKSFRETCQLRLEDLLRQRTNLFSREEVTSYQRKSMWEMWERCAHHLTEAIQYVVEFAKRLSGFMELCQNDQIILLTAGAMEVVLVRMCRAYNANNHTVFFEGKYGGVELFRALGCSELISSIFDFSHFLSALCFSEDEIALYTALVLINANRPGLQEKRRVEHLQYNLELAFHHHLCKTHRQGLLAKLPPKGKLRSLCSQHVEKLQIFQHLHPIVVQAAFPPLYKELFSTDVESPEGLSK
#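 Stable Schneider cell line, Gal4 DNA-binding domain fused to ROR gamma, UAS-luciferase. Cmpd 1 hr RT → CuSO4 700 uM final → 20 hr RT → luciferase reagent 10 min → luminescence.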
# B2AR arrestin = qHTS assay of beta-arrestin-biased ligands of beta2-adrenergic receptor; AID 492947, 2010; beta-arrestin recruitment to beta2AR, cell-based reporter; Beta-2 adrenergic receptor (Homo sapiens), P07550; hit rate 0.02% among 330,000; Potency, µM (series often up to 46.1 µM), for the others: top-dose activation, most hits filed as activators;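 also: potency is read from the fitted curve at half-maximal effect; 0% = DMSO controls and full agonism = EC100 isoproterenol or metaproterenol; nearly all actives have a fitted effect of over 65% in size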
# Gal4-VP16 FLuc = VP16 counterscreen qHTS for inhibitors of ROR gamma transcriptional activity; hit rate 3.5% among 310,000; Potency, µM (top dose mostly 53.6 µM), without a hit: at the highest dose activity, negative = inhibition, actives largely listed as inhibitors; Drosophila S2 Gal4-VP16 UAS-luciferase, luminescence, 20 h;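 also: Gal4-VP16 expression switched on by copper sulfate through the metallothionein promoter; potency is read from the fitted curve at half-maximal effect; nearly all actives have a fitted effect of over 50% in size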
# TSHR antag = Antagonists of the Thyroid Stimulating Hormone Receptor: HTS campaign; Thyrotropin receptor (Homo sapiens), P16473; TSHR-expressing cells, TSH-stimulated cAMP HTRF, 2 h; active compounds read low; activity change, negative = inhibition, % at 11.5 µM; hit rate 0.2% among 330,000;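 active = activity change below a set negative limit, meaning inhibition stronger than a set level, cut at about -70% in these data; inconclusive = activity change between two set negative limits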
#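 Read-out is FRET at 665 nm (cryptate excitation 337 nm) from a cryptate-tagged anti-cAMP antibody, competed by cell cAMP against cAMP-d2. Compounds are tested on freshly harvested TSHR cells challenged with 4nM TSH (EC80) for 2 hours at 37 deg C.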
# ELG1 DNA repair = qHTS screen for small molecules that inhibit ELG1-dependent DNA repair in human embryonic kidney (HEK293T) cells expressing luciferase-tagged ELG1 | HEK293T ELG1-luciferase reporter, luminescence, 16 h; DNA damage induced by 5-fluorouridine | Potency, µM (series often up to 46.1 µM), without a hit: top-dose activity change, negative = inhibition, actives largely listed as inhibitors | hit rate 2.3% among 330,000 | AID 504467, 2011; also: potency is read from the fitted curve at half-maximal effect; nearly all actives have a fitted effect of over 55% in size
#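 Overnight (16 hr) co-exposure of 2,000 cells/well to 5-fluorouridine and compound at 37 °C preceded detection. Luciferase was quantified via ONE-Glo luminescence; loss of signal denotes inhibition.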
# Starred values were filed as active, the others as inactive; ? = inconclusive; nt = no result shown; [ ] = another dose, or the depositor's remark. Sampled rows, rich in hits. Any-hit rate of the full collection: about 7.5%. Unless noted, calls follow the shape of the dose curve; as a rule, active = well fitted curve in the direction sought with a large enough effect; inconclusive = small, poorly fitted or top-dose-only effect, or another doubt; inactive = no such curve, though single readings can be large; an effect the other way counts as inactive or inconclusive. Unless noted, % is scaled to controls: 0 for no effect and ±100 for the full control effect.
SMILES,RORgamma inh,B2AR arrestin,Gal4-VP16 FLuc,TSHR antag,ELG1 DNA repair
N#Cc1ccc(CN2CCC3(CC2)CCN(C(=O)c2cnccn2)CC3)cc1,-12%,nt,8%,nt,nt
CCCCC(=O)NNC(=S)NC(=O)c1ccc([N+](=O)[O-])cc1,2.5µM*,1%,11µM*,-4,?
Cc1ccc([N+](=O)[O-])c(-c2n[nH]c(=S)n2-c2cccc(Cl)c2)c1,?,0%,-12%,-1,2%
COc1ccc(-n2nc(C(=O)Nc3ccc(OC)c(OC)c3)c3c4ccccc4n(C)c3c2=O)cc1,24%,0%,-2%,0,8.2µM*
OCC1CCCN(c2nc(CN3CCCCC3)nc3scc(-c4ccccc4)c23)C1 (centres undefined),-25%,0%,0%,3,1%
CCOC(=O)c1c(NC(=O)CCc2ccc(CC)o2)sc(C)c1C,-10%,0%,-23%,2,?
CC(=O)NC(c1ccco1)c1cc(Cl)c2ccc(N3CCCCC3)nc2c1O (centres undefined),nt,-1%,nt,7,nt
CCCC[C@@H]1CNC(=S)N1CCc1cccc2ccccc12,1.6µM*,0%,4.5µM*,-6,-15%
COC(c1ccccc1Br)C(C)/C=C/CCO (centres undefined),-2%[10 µM],nt,7%[10 µM],nt,nt
COc1ccc(C2=Nn3c(nnc3-c3ccc(OC)c(OC)c3)SC2)cc1OC,-27%,nt,-8%,nt,nt
COc1ccc(NS(=O)(=O)c2ccc3nc(COc4cccc5ccccc45)[nH]c3c2)cc1,?,4%,-8%,-6,23µM*
CN1C(=O)CC(=O)N(C)c2cc(S(=O)(=O)N(C)Cc3ccccc3)ccc21,-9%,0%,-3%,-4,18%
COc1cc(Cl)c(C)cc1NC(=S)NN,2.5µM*,0%,?,-1,-26%
CCCCC[C@H](O)/C=C/C=C\CCCCCCCC(=O)O,-8%,nt,-3%,nt,nt
COCc1nnc(NC(=O)c2ccc(S(=O)(=O)N3CCCCCC3)cc2)o1,2.2µM*,0%,0.28µM*,9,?
COc1ccc(-c2nn(-c3ccccc3)cc2/C=N/Nc2ccc(S(N)(=O)=O)cc2[N+](=O)[O-])cc1OC,?,0%,?,-12,?
CCOC(=O)c1cnc2ccc(OC)cc2c1NCCc1ccc(OC)c(OC)c1,-3%,-1%,-8%,-6,21µM*
COc1ccc(-c2csc(N3C(=O)C4C5c6ccccc6C(c6ccccc65)[C@@H]4C3=O)n2)cc1 (some centres undefined),-2%,0%,-7%,-5,-3%
Cc1ccc(SCc2c(C(=O)N/N=C/c3ccccc3)nnn2-c2nonc2N)cc1,-44%,-1%,-5%,-5,?
COc1ccc(NC(=O)CSc2ccc(-c3cccnc3)nn2)c(OC)c1,7%,1%,3%,0,?
Cn1nc(C(F)(F)F)c(/C=N/OC(=O)c2ccccc2Cl)c1SCc1ccccc1Cl,-22%,0%,23%,-13,13µM*
S=C(Nc1ccc(Cl)c(Cl)c1)NN1CCOCC1,7.9µM*,0%,10µM*,10,2%
Cn1cccc1C(=O)N1CCC2(CCCN(C(=O)Nc3ccccc3)C2)CC1,2%,nt,-5%,nt,nt
C/C(=N\Nc1ncc(Cl)cc1Cl)c1ccc(OC(F)F)cc1,11µM*,0%,?,8,?
CCCCC/C(C=O)=C/c1ccccc1,-15%[10 µM],nt,1%,nt,nt
CCCCCC(=O)NNC(=S)NC(C)=O,-40%,-1%,-9%,8,-2%
CCOc1cc2[nH]c(=S)n(CCc3ccc(OC)c(OC)c3)c(=O)c2cc1OCC,14%,0%,1%,0,-4%

# Screens from PubChem.
